Results published in PubChem BioAssay (NCATS).
Several values for one entry are separate records, joined by “and”; a condition that tells them apart may be missing. Identical values can stand only once. Results filed as inconclusive are left out. Activity calls are given as the source filed them. Unless noted, the call rests on the fitted dose curve.

What was measured:
[1] = target: Cytochrome P450 3A4 (Homo sapiens) (UniProt P08684); test: qHTS Assay for Inhibitors and Substrates of Cytochrome P450 3A4 (AID 884; active means well fitted curve in the direction sought with a large enough effect; an effect the other way counts as inactive or inconclusive; further: series mostly up to about 57 µM; on the % scale 0 is the no-effect control and ±100 the full control effect; nearly all actives have a fitted effect of over 50% in size)
How it was run: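 Luminescent readout of luciferin produced by CYP3A4 (20 nM) dealkylation of Luciferin-PPXE, 25 uM (its KM). NADPH-driven reaction ran 60 min at RT after 10 min compound preincubation; data scaled to 57 uM ketoconazole as 100% inhibition.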

[2] = MultiTox-Fluor Cytotoxicity Assay - LYMP1-001 - Live Cells (AID 947; active means well fitted curve in the direction sought with a large enough effect; an effect the other way counts as inactive or inconclusive;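 further: 0% = DMSO only and full inhibition = tetraoctylammonium bromide control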)
[3] = MultiTox-Fluor Cytotoxicity Assay - LYMP1-002 - Dead Cells (AID 960; active means well fitted curve in the direction sought with a large enough effect; an effect the other way counts as inactive or inconclusive;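 further: 0% = DMSO and 100% = tetraoctylammonium bromide; nearly all actives have a fitted effect of over 60% in size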)
How it was run: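 Cells were plated, rested 5 hr, then treated with compound dilution series for 16 hr at 37 C. After adding substrate reagent and 60 min at room temperature, dead-cell protease fluorescence gave concentration-response curves fitted by the Hill equation.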

[4] = target: Estrogen receptor (Homo sapiens) (UniProt P03372); test: qHTS assay for small molecule antagonists of estrogen receptor alpha signaling (AID 588513; active means well fitted curve in the direction sought with a large enough effect in the signal ratio, with a control signal flat, not every such curve was filed as active; the % refers to the signal ratio; further: on the % scale 0 is the no-effect control and ±100 the full control effect)
How it was run: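 Cells were plated at 5000/well and incubated 4 h at 37 C. Compounds were added as 1:2 dilution series, duplicates. 17-beta-estradiol (0.5nM final) was added for 18 h before CCF4 detection.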

[5] = target: Estrogen receptor (Homo sapiens) (UniProt P03372); test: qHTS assay for small molecule agonists of estrogen receptor alpha signaling (AID 588514);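 further: 0% = vehicle only and 100% = reference agonist; nearly all actives have a fitted effect of over 70% in size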
How it was run: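 Efficacy is expressed against 20 nM 17-beta-estradiol (100%) and DMSO basal (0%); EC50 from Hill equation. Assay: beta-lactamase reporter in ER-alpha-UAS-bla HEK 293 cells, 18 h compound incubation, CCF4 detection.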

[6] = target: Glucocorticoid receptor (Homo sapiens) (UniProt P04150); test: qHTS assay for small molecule agonists of glucocorticoid receptor signaling (AID 588532; active means well fitted curve in the direction sought with a large enough effect in the signal ratio, with a control signal flat; the % refers to the signal ratio;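 further: 100% = dexamethasone at 0.1 µM and 0% = DMSO only wells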); conditions: HeLa MMTV-bla, beta-lactamase ratio, agonist, 18 h; stronger effect = higher value; percent of dexamethasone control, DMSO zero
How it was run: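 Titration series, up to 92 uM, applied to GRE-bla HeLa cells for 18 h at 37 C. Detection by CCF4 FRET substrate after 2 h at RT.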

[7] = target: Peroxisome proliferator-activated receptor gamma (Homo sapiens) (UniProt P37231); test: qHTS assay for small molecule agonists of peroxisome proliferator-activated receptor gamma signaling (AID 588536; active means well fitted curve in the direction sought with a large enough effect in the signal ratio, with a control signal flat, not every such curve was filed as active; the % refers to the signal ratio;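 further: 0% = DMSO basal wells and 100% = rosiglitazone at 2 µM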)
How it was run: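 Cells were plated and held 6–6.5 h at 37 C, then compounds were added as a titration series. After a further 16 h, CCF4 dye was loaded for 2 h at room temperature and emission at 460/530 nm recorded.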

[8] = target: Vitamin D3 receptor (Homo sapiens) (UniProt P11473); test: qHTS assay for small molecule antagonists of vitamin D receptor signaling (AID 588541);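 further: receptor activated by calcitriol during compound treatment; series mostly up to about 77 µM; on the % scale 0 is the no-effect control and ±100 the full control effect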
How it was run: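 VDR-UAS-bla HEK293T cells (2000/well, 2% charcoal-stripped FBS) were treated with titrated compounds plus 1-alpha,25-dihydroxyvitamin D3 (50 nM or 3 nM final) for 16 h at 37 C. CCF4 beta-lactamase fluorescence was read; Hill fits gave IC50.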

[9] = target: Vitamin D3 receptor (Homo sapiens) (UniProt P11473); test: qHTS assay for small molecule agonists of vitamin D receptor signaling (AID 588543);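 further: 0% = DMSO basal and 100% = reference agonist control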
How it was run: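 qHTS in agonist mode: compound titrations stimulate a VDR-driven β-lactamase reporter in HEK293T cells over 16 h at 37 °C. Response normalized to 50 nM 1α,25-dihydroxyvitamin D3 = 100%, DMSO = 0%; Hill fitting gives EC50 and maximal response.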

[10] = qHTS assay for small molecule agonists of retinoid X receptor alpha signaling (AID 588544); conditions: HEK293T RXRa-UAS-bla, beta-lactamase reporter, 18 h; 530 nm emission
[11] = target: Thyroid hormone receptor beta (Homo sapiens) (UniProt P10828); test: qHTS assay for small molecule antagonists of thyroid hormone receptor beta signaling (AID 588547; active means well fitted inhibition curve with a large enough effect in the signal ratio, with a control signal flat, not every such curve was filed as active; the % refers to the signal ratio;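 further: cells stimulated with 0.4 nM T3 agonist during compound exposure; series mostly up to about 77 µM; on the % scale 0 is the no-effect control and ±100 the full control effect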); conditions: TR-UAS-bla HEK293, beta-lactamase ratio, antagonist mode, 18 h
How it was run: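 TR-UAS-bla GripTite HEK293 cells in 2% charcoal/dextran FBS medium were preincubated 4 h at 37 C, given compound (0.59 nM to 92 uM) plus 0.4 nM T3 (final) for 18 h, then CCF4 for 2 h at RT; Hill fit gave IC50.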

[12] = qHTS assay for small molecule activators of the p53 signaling pathway (AID 651743; active means well fitted activation curve with a large enough effect in the signal ratio, not every such curve was filed as active; the % refers to the signal ratio; further: potency means the concentration at half of the fitted maximal effect; on activation: series mostly up to about 92 µM; % of control where 0% means no effect); conditions: HCT-116 p53RE-bla, beta-lactamase FRET ratio, 16 h; activation: stronger effect = higher value
How it was run: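 Agonist-mode quantitative HTS in HCT-116 cells carrying a p53-response-element beta-lactamase reporter; 16 h compound treatment at 37 C, then FRET substrate loading for 2 h at room temperature and fluorescence read.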

[13] = qHTS assay for small molecule disruptors of the mitochondrial membrane potential - 1 hr assay (AID 651754); further: on the % scale 0 is the no-effect control and ±100 the full control effect; nearly all actives have a fitted effect of over 35% in size
How it was run: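 Loss of mitochondrial potential shifts the cationic dye from red mitochondrial aggregates to green cytoplasmic monomers. Cells (HepG2) are treated with compound for 1 hr before a 30 min dye incubation at 37C.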

[14] = qHTS assay for small molecule disruptors of the mitochondrial membrane potential - 5 hr assay (AID 651755); further: on the % scale 0 is the no-effect control and ±100 the full control effect; nearly all actives have a fitted effect of over 40% in size
How it was run: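 Seed HepG2 overnight, add compound, incubate 5 hr at 37C and 5% CO2, stain 30 min with Mito-MPS, then measure monomer (490/535 nm) and aggregate (540/590 nm) fluorescence.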

[15] = target: Tumor necrosis factor (Homo sapiens) (UniProt P01375); test: qHTS assay to identify small molecules that stimulate Tumor Necrosis Factor-alpha (TNF-alpha) secretion (AID 651757; active means well fitted curve in the direction sought with a large enough effect in the signal ratio; the % refers to the signal ratio; further: 0% is about no effect)
How it was run: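 Human monocytic THP-1 cells are plated, treated with compound and held at 37 C for 17 hrs. Labeled anti-TNF-alpha antibody mixture is then added; after 3 hr at room temperature, TR-FRET signal reports secreted TNF-alpha.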

[16] = qHTS assay for environmental chemicals that activate the Aryl hydrocarbon Receptor (AhR) signaling pathway (AID 651777; active means well fitted curve in the direction sought with a large enough effect; an effect the other way counts as inactive or inconclusive; further: % of control where 0% means no effect; nearly all actives have a fitted effect of over 15% in size); conditions: 1A2-DRE human hepatoma cells, luciferase, 24 h; activation: stronger effect = higher value
How it was run: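 Luminescence read-out: One-Glo added for 30 min at RT after 24 hr compound treatment (37 C, 5% CO2) of human hepatoma cells expressing a DRE/CYP1A2 promoter–luciferase reporter; increased signal indicates AhR activation.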

[17] = target: Nuclear receptor ROR-gamma (Homo sapiens) (UniProt P51449); test: qHTS assay for small molecule antagonists of the retinoid-related orphan receptor gamma (ROR-gamma) signaling pathway (AID 651802; active means well fitted curve in the direction sought with a large enough effect; an effect the other way counts as inactive or inconclusive;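 further: CHO cells with doxycycline-induced ROR-gamma expression; series mostly up to about 92 µM; on the % scale 0 is the no-effect control and ±100 the full control effect; nearly all actives have a fitted effect of over 60% in size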)
How it was run: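 Steps: cells dispensed; compound or DMSO transferred by pin tool; doxycycline added to induce the ROR response element-driven luciferase; plates held 16hr at 37C; ONE-Glo added and luminescence measured.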

[18] = qHTS assay for small molecule antagonists of the retinoid-related orphan receptor gamma (ROR-gamma) signaling pathway - cell viability counter screen (AID 720652; active means well fitted curve in the direction sought with a large enough effect in the repeat runs; an effect the other way counts as inactive or inconclusive;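 further: CHO reporter cells with doxycycline-induced ROR-gamma expression; series mostly up to about 92 µM; compound exposure lasted 16 hr before ATP read; on the % scale 0 is the no-effect control and ±100 the full control effect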)
How it was run: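 Steps: seed CHO cells bearing TET-inducible ROR and ROR response element-luciferase; rest 5 hr at 37 C; add compound, then doxycycline; incubate 16 hr; add CellTiter-Glo and read luminescence as ATP-based viability.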

[19] = target: Nuclear receptor subfamily 1 group I member 2 (Rattus norvegicus) (UniProt Q9R1A7); test: qHTS assay for small molecule activators of the rat pregnane X receptor (rPXR) signaling pathway (AID 651751; call rule not given here; further: 0% is about no effect); conditions: rPXR reporter cells, luciferase (One-Glo), 24 h
[20] = qHTS assay for small molecule activators of the human pregnane X receptor (PXR) signaling pathway (AID 720659; call rule not given here; further: 0% is about no effect)

Sequence of Glucocorticoid receptor (Homo sapiens) (P04150 whole entry, looked up): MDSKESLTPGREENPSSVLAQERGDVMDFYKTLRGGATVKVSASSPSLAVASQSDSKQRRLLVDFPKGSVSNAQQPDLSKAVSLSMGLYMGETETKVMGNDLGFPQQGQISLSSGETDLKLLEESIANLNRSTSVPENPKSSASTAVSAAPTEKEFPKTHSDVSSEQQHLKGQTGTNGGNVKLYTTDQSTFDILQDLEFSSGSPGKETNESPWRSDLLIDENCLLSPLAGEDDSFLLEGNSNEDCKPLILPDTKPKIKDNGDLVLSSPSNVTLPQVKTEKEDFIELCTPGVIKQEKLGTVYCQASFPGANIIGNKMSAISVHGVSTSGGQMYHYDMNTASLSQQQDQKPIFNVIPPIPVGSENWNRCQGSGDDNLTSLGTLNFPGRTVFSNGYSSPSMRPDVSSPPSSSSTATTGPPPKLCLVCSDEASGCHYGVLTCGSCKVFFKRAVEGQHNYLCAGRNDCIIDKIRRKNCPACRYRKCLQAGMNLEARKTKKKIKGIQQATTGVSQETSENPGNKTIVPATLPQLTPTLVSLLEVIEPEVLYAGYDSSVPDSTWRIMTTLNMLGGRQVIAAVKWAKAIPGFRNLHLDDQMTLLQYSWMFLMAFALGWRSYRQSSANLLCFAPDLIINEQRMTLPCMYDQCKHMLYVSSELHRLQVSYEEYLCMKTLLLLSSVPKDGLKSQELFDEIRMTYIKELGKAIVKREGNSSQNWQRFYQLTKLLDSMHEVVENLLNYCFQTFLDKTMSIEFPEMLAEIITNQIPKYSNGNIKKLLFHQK
Sequence of Nuclear receptor ROR-gamma (Homo sapiens) (P51449 whole entry, looked up): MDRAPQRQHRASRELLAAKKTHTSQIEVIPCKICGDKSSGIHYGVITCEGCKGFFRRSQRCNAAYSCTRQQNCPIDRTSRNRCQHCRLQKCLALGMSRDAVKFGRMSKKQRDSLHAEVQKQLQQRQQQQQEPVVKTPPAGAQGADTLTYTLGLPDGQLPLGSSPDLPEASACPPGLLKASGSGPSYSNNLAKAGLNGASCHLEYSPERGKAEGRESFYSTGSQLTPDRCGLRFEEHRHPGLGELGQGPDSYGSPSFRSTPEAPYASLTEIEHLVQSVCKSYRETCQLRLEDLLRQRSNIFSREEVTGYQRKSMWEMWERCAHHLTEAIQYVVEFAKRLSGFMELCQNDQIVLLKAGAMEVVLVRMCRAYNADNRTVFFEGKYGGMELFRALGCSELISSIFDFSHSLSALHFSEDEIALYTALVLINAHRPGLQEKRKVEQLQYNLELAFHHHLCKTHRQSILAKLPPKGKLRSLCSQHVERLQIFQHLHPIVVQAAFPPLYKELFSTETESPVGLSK
Sequence of Peroxisome proliferator-activated receptor gamma (Homo sapiens) (P37231 whole entry, looked up): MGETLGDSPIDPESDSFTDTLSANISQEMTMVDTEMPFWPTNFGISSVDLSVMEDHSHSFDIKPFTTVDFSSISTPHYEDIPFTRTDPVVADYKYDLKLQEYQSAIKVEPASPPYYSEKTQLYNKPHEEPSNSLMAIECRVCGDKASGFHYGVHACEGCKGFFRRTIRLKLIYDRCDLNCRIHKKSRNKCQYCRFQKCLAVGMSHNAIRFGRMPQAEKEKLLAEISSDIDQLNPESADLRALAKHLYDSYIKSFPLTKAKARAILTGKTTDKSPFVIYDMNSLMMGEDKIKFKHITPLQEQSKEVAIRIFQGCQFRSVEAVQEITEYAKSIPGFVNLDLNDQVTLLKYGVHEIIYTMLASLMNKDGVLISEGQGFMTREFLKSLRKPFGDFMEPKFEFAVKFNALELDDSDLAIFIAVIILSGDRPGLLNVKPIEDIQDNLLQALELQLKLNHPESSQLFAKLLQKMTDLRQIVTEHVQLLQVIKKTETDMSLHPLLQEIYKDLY
Sequence of Tumor necrosis factor (Homo sapiens) (P01375 whole entry, looked up): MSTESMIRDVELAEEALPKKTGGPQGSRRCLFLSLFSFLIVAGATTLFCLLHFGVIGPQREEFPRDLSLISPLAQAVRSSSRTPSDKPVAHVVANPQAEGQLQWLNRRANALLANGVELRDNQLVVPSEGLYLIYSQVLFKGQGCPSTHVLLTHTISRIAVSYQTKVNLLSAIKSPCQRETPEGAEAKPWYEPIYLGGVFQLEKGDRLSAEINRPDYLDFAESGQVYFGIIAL
Sequence of Vitamin D3 receptor (Homo sapiens) (P11473 whole entry, looked up): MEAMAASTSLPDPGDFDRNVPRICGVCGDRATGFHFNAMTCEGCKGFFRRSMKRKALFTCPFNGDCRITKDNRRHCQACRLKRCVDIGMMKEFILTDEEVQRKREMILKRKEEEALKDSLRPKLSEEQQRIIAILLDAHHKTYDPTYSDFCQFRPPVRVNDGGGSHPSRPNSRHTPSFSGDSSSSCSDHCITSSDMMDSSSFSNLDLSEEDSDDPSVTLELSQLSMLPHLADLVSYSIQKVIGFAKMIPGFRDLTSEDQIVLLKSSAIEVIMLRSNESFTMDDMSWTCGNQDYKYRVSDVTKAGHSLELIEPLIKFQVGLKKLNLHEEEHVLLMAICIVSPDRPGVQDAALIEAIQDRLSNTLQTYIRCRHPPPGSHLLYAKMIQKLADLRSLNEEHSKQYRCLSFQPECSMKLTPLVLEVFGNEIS
Sequence of Estrogen receptor (Homo sapiens) (P03372 whole entry, looked up): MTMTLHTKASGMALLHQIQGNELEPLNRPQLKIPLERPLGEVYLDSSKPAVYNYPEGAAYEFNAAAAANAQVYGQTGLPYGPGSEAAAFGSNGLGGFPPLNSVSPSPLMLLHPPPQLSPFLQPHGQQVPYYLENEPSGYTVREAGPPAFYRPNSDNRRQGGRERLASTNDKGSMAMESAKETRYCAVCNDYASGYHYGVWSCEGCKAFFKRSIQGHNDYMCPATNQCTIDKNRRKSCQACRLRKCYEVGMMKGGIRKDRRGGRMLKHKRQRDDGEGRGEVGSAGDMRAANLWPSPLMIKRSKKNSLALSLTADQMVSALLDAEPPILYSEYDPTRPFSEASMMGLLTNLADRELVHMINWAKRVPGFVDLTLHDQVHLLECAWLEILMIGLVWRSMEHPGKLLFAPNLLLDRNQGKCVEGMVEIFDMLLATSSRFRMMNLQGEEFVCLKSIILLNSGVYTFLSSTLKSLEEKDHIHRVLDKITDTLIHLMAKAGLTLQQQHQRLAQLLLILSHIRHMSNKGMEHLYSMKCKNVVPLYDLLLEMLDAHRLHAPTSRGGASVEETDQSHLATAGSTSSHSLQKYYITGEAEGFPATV
Sequence of Thyroid hormone receptor beta (Homo sapiens) (P10828 whole entry, looked up): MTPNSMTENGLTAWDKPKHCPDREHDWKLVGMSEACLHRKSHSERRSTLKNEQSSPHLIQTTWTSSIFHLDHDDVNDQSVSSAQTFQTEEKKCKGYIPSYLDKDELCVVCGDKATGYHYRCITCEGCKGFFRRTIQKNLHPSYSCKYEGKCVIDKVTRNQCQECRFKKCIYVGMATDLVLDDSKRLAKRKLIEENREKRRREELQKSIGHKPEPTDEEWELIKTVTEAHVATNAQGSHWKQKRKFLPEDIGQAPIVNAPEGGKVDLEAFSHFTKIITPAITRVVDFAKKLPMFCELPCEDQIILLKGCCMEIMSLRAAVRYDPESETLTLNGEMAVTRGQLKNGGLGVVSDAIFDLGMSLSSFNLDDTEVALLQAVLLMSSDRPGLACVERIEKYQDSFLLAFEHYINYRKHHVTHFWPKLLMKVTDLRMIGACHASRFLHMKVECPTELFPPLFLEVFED
Sequence of Cytochrome P450 3A4 (Homo sapiens) (P08684 whole entry, looked up): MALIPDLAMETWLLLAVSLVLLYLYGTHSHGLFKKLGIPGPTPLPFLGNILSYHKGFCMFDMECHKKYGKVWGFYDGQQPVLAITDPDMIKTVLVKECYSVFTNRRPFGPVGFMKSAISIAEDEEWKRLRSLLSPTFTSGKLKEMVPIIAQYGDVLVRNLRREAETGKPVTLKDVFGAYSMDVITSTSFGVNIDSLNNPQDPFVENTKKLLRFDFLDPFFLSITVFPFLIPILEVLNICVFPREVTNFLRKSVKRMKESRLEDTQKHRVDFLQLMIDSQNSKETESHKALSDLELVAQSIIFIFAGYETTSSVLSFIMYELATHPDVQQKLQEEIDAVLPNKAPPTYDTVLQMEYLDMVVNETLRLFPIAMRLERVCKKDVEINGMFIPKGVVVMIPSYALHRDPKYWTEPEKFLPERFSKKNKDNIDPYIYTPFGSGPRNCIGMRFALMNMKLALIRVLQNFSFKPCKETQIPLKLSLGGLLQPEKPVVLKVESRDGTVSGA
Sequence of Nuclear receptor subfamily 1 group I member 2 (Rattus norvegicus) (Q9R1A7 whole entry, looked up): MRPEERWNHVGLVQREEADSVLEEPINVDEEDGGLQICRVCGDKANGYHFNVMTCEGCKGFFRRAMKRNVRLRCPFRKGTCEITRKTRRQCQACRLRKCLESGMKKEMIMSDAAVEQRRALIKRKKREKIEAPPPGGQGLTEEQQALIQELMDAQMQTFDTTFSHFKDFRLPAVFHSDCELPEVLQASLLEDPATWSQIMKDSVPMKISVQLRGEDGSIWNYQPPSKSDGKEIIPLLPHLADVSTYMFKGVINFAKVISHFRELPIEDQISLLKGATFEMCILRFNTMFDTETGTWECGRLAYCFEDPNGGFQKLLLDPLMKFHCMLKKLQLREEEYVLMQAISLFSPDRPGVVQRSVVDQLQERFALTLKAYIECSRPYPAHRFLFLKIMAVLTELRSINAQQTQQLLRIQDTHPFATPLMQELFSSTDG

CCCCC(CC)CN (centres undefined)
inactive: Potency [1] | Potency [2] | Potency [3] | Potency [4] | Potency [5] | activation [6] -3.51% and -4.52% | outcome [7] | outcome [8] | outcome [9] | activity change % (negative = inhibition) [11] 20% and -6.26% | activation [12] -5.5% and 1.33% | Potency [13] | Potency [14] | outcome [15] | activation [16] 0.546% and 3.21% | Potency [17] | Potency [18] | max response [19] 1.98% and 0.48% | outcome [20]
-5.69% and -12.2%: max response [10]

COC(=O)CCCCC(=O)OC
inactive: Potency [1] | Potency [2] | Potency [3] | Potency [4] | Potency [5] | activation [6] 7.61% and 12.5% | outcome [7] | outcome [8] | outcome [9] | activity change % (negative = inhibition) [11] 22.1% and -0.698% and -15.8% | activation [12] -0.0209% and -1.5% | Potency [13] | Potency [14] | outcome [15] | activation [16] 3.11% and -1.77% and 1.4% | Potency [17] | Potency [18] | max response [19] 5.4% and -0.278% and 0.834% | outcome [20]
-8.22% and -17.2% and -16.7%: max response [10]

c1ccc2c(c1)c1cccc3ccc4cccc2c4c31
-17% and -12.4%: max response [10]
inactive: Potency [1] | Potency [2] | Potency [3] | Potency [4] | Potency [5] | activation [6] 2.22% and -5.73% | outcome [8] | activity change % (negative = inhibition) [11] 6.13% and -3.87% | activation [12] 8.13% and 3.99% | Potency [13] | Potency [14] | activation [16] 0.979% and 4.09% | Potency [17] | Potency [18] | max response [19] 4.91% and -2.4% | outcome [20]

O=C(O)CC(C(=O)O)C(CC(=O)O)C(=O)O (centres undefined)
3.34% and -3.12%: max response [10]
inactive: Potency [1] | Potency [2] | Potency [3] | Potency [4] | Potency [5] | activation [6] -3.1% and -3.88% | outcome [7] | outcome [8] | outcome [9] | activity change % (negative = inhibition) [11] -3.7% and -9.45% | activation [12] -3.49% and -0.408% | Potency [13] | Potency [14] | outcome [15] | activation [16] -0.527% and 0.126% | Potency [18] | max response [19] -5.76% and 4.78% | outcome [20]

O=C(/C=C/c1ccc(O)c(O)c1)O[C@@H](C(=O)O)[C@@H](OC(=O)/C=C/c1ccc(O)c(O)c1)C(=O)O
-0.499%: max response [10]
inactive: Potency [1] | Potency [2] | Potency [3] | activation [6] 1.43% | outcome [7] | outcome [8] | outcome [9] | activity change % (negative = inhibition) [11] -11.2% | activation [12] 0.853% | Potency [13] | Potency [14] | Potency [17] | Potency [18] | max response [19] -5.44% | outcome [20]

S=C1NC=NC2N=CNC12 (centres undefined)
active: Potency [12] 10 µM
inactive: Potency [1] | Potency [2] | Potency [3] | outcome [9] | Potency [13] | Potency [14] | activation [16] -2.14% | Potency [17] | max response [19] -8.03% | outcome [20]

COC(=O)c1ccc(C=O)cc1
2.75% and 4.18%: max response [10]
inactive: Potency [1] | Potency [2] | Potency [3] | Potency [4] | Potency [5] | activation [6] 8.1% and -8.49% | outcome [7] | outcome [8] | outcome [9] | activity change % (negative = inhibition) [11] 3.66% | activation [12] -0.565% and 0.101% | Potency [13] | Potency [14] | outcome [15] | activation [16] 1.65% and -0.822% | Potency [17] | Potency [18] | max response [19] -0.798% and -1.94% | outcome [20]

CCO
1.82%: max response [10]
inactive: Potency [1] | Potency [2] | Potency [4] | Potency [5] | activation [6] -4.6% | outcome [7] | outcome [8] | outcome [9] | activity change % (negative = inhibition) [11] -1.42% | activation [12] -1.86% | Potency [13] | Potency [14] | outcome [15] | activation [16] -1.26% | Potency [17] | Potency [18] | max response [19] 0.289% | outcome [20]

Clc1cc(Cl)c(Cl)c(Cl)c1Cl
-1.44% and -10.6%: max response [10]
inactive: Potency [2] | Potency [3] | Potency [4] | Potency [5] | activation [6] -4.89% and 1.1% | outcome [8] | outcome [9] | activity change % (negative = inhibition) [11] 4.53% and 17.6% | activation [12] -3.68% and 2.1% | Potency [13] | Potency [14] | outcome [15] | activation [16] 0.277% and 2.12% | Potency [17] | Potency [18] | max response [19] 0.274% and 3.7% | outcome [20]

CCCCOCCO
-6.03% and -11.6% and -17.6%: max response [10]
inactive: Potency [1] | Potency [2] | Potency [3] | Potency [4] | Potency [5] | activation [6] -3.83% and -1.18% | outcome [7] | outcome [8] | outcome [9] | activity change % (negative = inhibition) [11] -4.64% and -15.2% | activation [12] -0.263% and -0.796% and -1.77% | Potency [13] | Potency [14] | outcome [15] | activation [16] -1.94% and 0.578% and 2.45% | Potency [17] | Potency [18] | outcome [20]
